# Measured values as given in article PMC13494018.
# B1: design_600_24101276-ad9d-4944-b73e-53bb160363ad_1967_dldesign_0_cycle1_af2pred (protein)
# chain: GNKKLAAELLKKSIEYFIEAVKSKKLSTASGYASKSAVYFAKAVYVGTGVPPEVAYKVRLIVLEIGLKAIEKRQEELKKKE
# B2: design_600_24101276-ad9d-4944-b73e-53bb160363ad_1126_dldesign_0_cycle1_af2pred (protein)
# chain: SEEAKKLLEELKKAAEEAIAKAKELEKEDPAKAAEYAKKALKELRAKGKEIAELDPAFAPEAGAEVQKVQEYRAEAEAKALRKK
# B3: design_600_24101276-ad9d-4944-b73e-53bb160363ad_768_dldesign_0_cycle1_af2pred (protein)
# chain: AEDLKKAIEKIKKEVGEEAAKLVGEALKAKQAAADDPSLAETQLKKVEELEKEAKKLDPKAAKLVSKIKKVVKRMVEN
# B4: design_600_24101276-ad9d-4944-b73e-53bb160363ad_1742_dldesign_0_cycle1_af2pred (protein)
# chain: MEEKYKKAKELLEKAKEEFKKGNYEKALKLAAESVALGYEALGDEEEAKKAKEKAEEALKNPETLGAVAGELLAEAKGLVHLLEIKIN
# B5: design_600_24101276-ad9d-4944-b73e-53bb160363ad_1809_dldesign_0_cycle1_af2pred (protein)
# chain: SMEKEEAVKRREKAIEKGEKAIEEAAKEGIEAAEKAKEVMKELKKEAEKFGKETGPEGEKAAKTIKRIAENTEHGLEAIIRREKE
# B6: design_600_24101276-ad9d-4944-b73e-53bb160363ad_2181_dldesign_0_cycle1_af2pred (protein)
# chain: MSAAADAQLLLERAEQALAAAEANPELAPAANERIAAAAERLLGPEAAAALRAIAEEHADDPVAAVRAQYEYVAALAEKAEA
# B7: design_600_24101276-ad9d-4944-b73e-53bb160363ad_2225_dldesign_0_cycle1_af2pred (protein)
# chain: MSEGLKEAAKELVEELRETIATKSPEQARGELTLARSSAKSIEKLDPESGKELLAKVEELEKELEAKAAA
# B8: design_600_24101276-ad9d-4944-b73e-53bb160363ad_1688_dldesign_0_cycle1_af2pred (protein)
# chain: GLKEEGKKKIKEIKELAKKALENPEKAEEYVKKARELAKEVAEKLPELGKEAAEAAQEALENRAEGKAKLAREK
# B9: design_600_24101276-ad9d-4944-b73e-53bb160363ad_1044_dldesign_0_cycle1_af2pred (protein)
# chain: MTPEERKALALKEQAEHTAKAGKKLGAKDPEAALKAAERLKKLAERAKKTGTEEGKEAAKLAEEYAKELEKLAKKAKE
# B10: design_600_24101276-ad9d-4944-b73e-53bb160363ad_2034_dldesign_0_cycle1_af2pred (protein)
# chain: DEKVKKAKEEAEKISKEGVELAKKGAENPEKYEEYEKKAKELFDKAMAIAKEVAKENPEGGAKIAEIVHTLRAEAKAVIAKIK
# B11: design_600_24101276-ad9d-4944-b73e-53bb160363ad_2244_dldesign_0_cycle1_af2pred (protein)
# chain: MEEEKKKEEKKKELKEKLKELEKKAEEAAKAAKADPAHLPELAAVAQELYQLSAEAEFEGDKETAEKAKEVARKAREVGKAARAA
# B12: design_600_24101276-ad9d-4944-b73e-53bb160363ad_2321_dldesign_0_cycle1_af2pred (protein)
# chain: AQKAKNEAESLLTRAEQALEAGVSGDAEQAKKAAEKIEEYAKKAEEIGKKYPEVKEYAEKKAEEIKELAKKAKEAAKKK
# B13: design_600_24101276-ad9d-4944-b73e-53bb160363ad_1035_dldesign_0_cycle1_af2pred (protein)
# chain: EKLEEAEKERDKAVDKLAALVAKALGPEAGAKARAAAKKGLAALKAVVAEAAKTSGLTAELAKALHEVYQATAEAELLKKK
# B14: design_600_24101276-ad9d-4944-b73e-53bb160363ad_1344_dldesign_0_cycle1_af2pred (protein)
# chain: SFKKEAAIESSKELLDQAVAAAKADPARATEIAKTGLKKATERAKKAGEEAYKTVKEYGEKLLAEVEAAAKAAA
# B15: design_600_24101276-ad9d-4944-b73e-53bb160363ad_1891_dldesign_0_cycle1_af2pred (protein)
# chain: GLEEEKKAVEEQKKKVEETGKKALEMAKSGEKAEEGLESLKKLIEETKEFAKKSKLKALAAEVTQLALEKLSEAKFELSKSKA
# B16: design_600_24101276-ad9d-4944-b73e-53bb160363ad_769_dldesign_0_cycle1_af2pred (protein)
# chain: NEELIKFKAKAYSTAYSTAHTVAAAEKIAKTGTPEEAAKAKAAAAKALARLKEVGKEAKKKGPEYAKAFEEAAKEGEKVLKELLA
# B17: design_600_24101276-ad9d-4944-b73e-53bb160363ad_1404_dldesign_0_cycle1_af2pred (protein)
# chain: SLKEEIKNKEKSGKNNVEAAKMAAEEGDITFAKSAIAAAKKAIEQLKELAKKATPEVAKEGKEAAEKLEKEREEAEKLLKKKEA
# B18: design_600_24101276-ad9d-4944-b73e-53bb160363ad_2022_dldesign_0_cycle1_af2pred (protein)
# chain: MKEEAKKLAKEAKEKAKEGAANPAYKKAITLYNEALADFRAAEATGSKEAFEEGKEYFKKAEEEEKKVKEKLEKE
# B19: design_600_24101276-ad9d-4944-b73e-53bb160363ad_1735_dldesign_0_cycle1_af2pred (protein)
# chain: SEEEEKLREENRKIAEKERNAHVAKAAAKLVEKATPEEAVAILEKAAKAASDTEFFLALAKKVKAEGKKGVKEAVKALKKRAKEL
# B20: design_600_24101276-ad9d-4944-b73e-53bb160363ad_2443_dldesign_0_cycle1_af2pred (protein)
# chain: VEEAEKRAKRLKEEAEKAAKELAKEGGEEKAKELLEKAKEAAEKFLEAAKKGDGKAAADYLSEARGYIAELRIEAKKLK
# B21: design_600_24101276-ad9d-4944-b73e-53bb160363ad_894_dldesign_0_cycle1_af2pred (protein)
# chain: MTVEEYLKQAKEAGEEAIKILKETAKKDPSSKDVADMLIKAVETTLKEGSEKAKKEGAEKAKQLLEKMKLGLRTAKRLLENVERSE
# B22: design_600_24101276-ad9d-4944-b73e-53bb160363ad_984_dldesign_0_cycle1_af2pred (protein)
# chain: AKEEDLKKAEEELKKFAEEAAKELKEAGAKKQDIESTKEYGEHRAEAVVTTSKKKGLSPEELKKLVKEAKERIKKYKENKL
# B23: design_600_24101276-ad9d-4944-b73e-53bb160363ad_1928_dldesign_0_cycle1_af2pred (protein)
# chain: GALEEAKKVIEDARDKLSAVAAKKSPEYAKEVADNLEKVAKGEGVKEHATRAAEVLAEADPENAAELKKYLAEAVQTYLQLRAEAEK
# B24: design_600_24101276-ad9d-4944-b73e-53bb160363ad_2193_dldesign_0_cycle1_af2pred (protein)
# chain: SLEKEIEKLAKELKKAKELDPKTAAEELRKIAKEARKVGKEAAKKDKELAKKAAKLAQEAYEAAAEKEQQARLE
# B25: design_600_24101276-ad9d-4944-b73e-53bb160363ad_1440_dldesign_0_cycle1_af2pred (protein)
# chain: SEKVKKDSEAIRKLVKAVKEAGKAAKAAAKAAPEVAAVAEAAQKASAQLVFEALDEENIEEAAKKAEEAIKAAAEAVKAAAKAAK
# B26: design_600_24101276-ad9d-4944-b73e-53bb160363ad_1759_dldesign_0_cycle1_af2pred (protein)
# chain: GEEASKKAKEDAKLVSEAAKYAKEAGKYAKKIAELKPEKAEEAKKIKEKSAKLLYELADNIEDEEKAKEYLDEIKKLYKEAEELYKEA
# B27: design_600_24101276-ad9d-4944-b73e-53bb160363ad_1283_dldesign_0_cycle1_af2pred (protein)
# chain: EEEKKEIAKKTEEYYKELLKVAKEVAAKDPSKKPELAKLTDEAAQYVAEAKAGLNPEEALEKVKKLLEEAKKIA
# B28: design_600_24101276-ad9d-4944-b73e-53bb160363ad_1012_dldesign_0_cycle1_af2pred (protein)
# chain: VEELVKKAAEKKEKAVELIDEGKLEEAEKEAEELKKLAEEIKKKDPKLGEEALKGARALKRLIKEAKEAEEK
# B29: design_600_24101276-ad9d-4944-b73e-53bb160363ad_1497_dldesign_0_cycle1_af2pred (protein)
# chain: DEAHKRAKALYEEDRALQKELRKKAKEAKEMAKEFADDPVWKAKAEEASKLNLQALFDPENKETREKGEKTYEEVYKKYKELKKKK
# B30: design_600_24101276-ad9d-4944-b73e-53bb160363ad_2211_dldesign_0_cycle1_af2pred (protein)
# chain: SEAYEEAKKEAEAAVKALKELAKEKPEAKEKAEKLIKRVEEELKKAEEGNEEAARIAKGSIEARKLAAESVLKT
# B31: design_600_24101276-ad9d-4944-b73e-53bb160363ad_1965_dldesign_0_cycle1_af2pred (protein)
# chain: SEELEKVAKEAKEAAKERIEYAKKAAEANPALAETAKRMIEGAKELAKKVEKYAKEGDLKKAERERLRIESRKEQAKETLKKL
# B32: design_600_24101276-ad9d-4944-b73e-53bb160363ad_1181_dldesign_0_cycle1_af2pred (protein)
# chain: AAEEEIKKAITEAKDAALDSAYIAAKDPSKAAEAEAAYNAALGKLEEALKVLDEETRKKAIQSVKNIRDSTYEASKKSLKS
# B33: design_600_24101276-ad9d-4944-b73e-53bb160363ad_953_dldesign_0_cycle1_af2pred (protein)
# chain: DAKKAAADALVATAAAEDPSLKPLAQEVADKAIASEDGLKAAKEGMTALAKKYPEYAKAFAAAMQAFYETYNEAEFKKKKA
# B34: design_600_24101276-ad9d-4944-b73e-53bb160363ad_1218_dldesign_0_cycle1_af2pred (protein)
# chain: DEEKKKKAAEALDKAAELAKKAAEDEKYLPEALKALKETAKLAGEALGAEAAHAILEARAVVKAKGKEGAKEAAEVLEELRKKVR
# B35: design_600_24101276-ad9d-4944-b73e-53bb160363ad_1889_dldesign_0_cycle1_af2pred (protein)
# chain: MAEKEALIAELKAKAAEAKAKGAAGSAGEQFQWDVIAAGYEKGAEAAKKAKTAEEAKKAAKEAVEKAKRVAEHIKKSEEEAEKRA
# B36: design_600_24101276-ad9d-4944-b73e-53bb160363ad_1872_dldesign_0_cycle1_af2pred (protein)
# chain: HSEEELKLLERMREIRKRAKEAVKLLKELGEKELGEKYAKEIADLLYQSIDDPENQEKYVEEAEAKAEELEKLAEEAKKKAEE
# B37: design_600_24101276-ad9d-4944-b73e-53bb160363ad_2105_dldesign_0_cycle1_af2pred (protein)
# chain: NMEEAKKLLKETEKAAKKAVEIAGEEAKPAAEKAIKVAEKFLKYGDVEALKDILAATKAYLAKVEAEKAAAA
# B38: design_600_24101276-ad9d-4944-b73e-53bb160363ad_1238_dldesign_0_cycle1_af2pred (protein)
# chain: AVKEQAKALAEAGLKADVETAKKYAAAAVLLAFDSSDTEDVKYAAELLKKAAKEATDPEKKEAFERAARVVERAAEDMRKAEER
# Molecular target: VTCN1, Q7Z7D3
# Sequence (Q7Z7D3 whole entry): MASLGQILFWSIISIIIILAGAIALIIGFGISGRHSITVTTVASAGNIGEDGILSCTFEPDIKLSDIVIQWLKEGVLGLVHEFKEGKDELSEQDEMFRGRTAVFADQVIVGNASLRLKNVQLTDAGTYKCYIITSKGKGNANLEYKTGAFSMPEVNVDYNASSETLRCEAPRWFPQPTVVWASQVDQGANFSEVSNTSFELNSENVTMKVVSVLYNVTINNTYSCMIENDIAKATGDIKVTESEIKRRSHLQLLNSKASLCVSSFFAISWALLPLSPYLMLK
row,Binder,binding in a display sort
1,B1,not found (inactive)
2,B2,not found (inactive)
3,B3,not found (inactive)
4,B4,not found (inactive)
5,B5,not found (inactive)
6,B6,not found (inactive)
7,B7,not found (inactive)
8,B8,not found (inactive)
9,B9,not found (inactive)
10,B10,not found (inactive)
11,B11,not found (inactive)
12,B12,not found (inactive)
13,B13,binds (active)
14,B14,not found (inactive)
15,B15,not found (inactive)
16,B16,not found (inactive)
17,B17,not found (inactive)
18,B18,not found (inactive)
19,B19,not found (inactive)

row,Binder,binding in a display sort
1,B20,not found (inactive)
2,B21,not found (inactive)
3,B22,not found (inactive)
4,B23,not found (inactive)
5,B24,not found (inactive)
6,B25,not found (inactive)
7,B26,not found (inactive)
8,B27,not found (inactive)
9,B28,not found (inactive)
10,B29,not found (inactive)
11,B30,not found (inactive)
12,B31,not found (inactive)
13,B32,not found (inactive)
14,B33,not found (inactive)
15,B34,not found (inactive)
16,B35,not found (inactive)
17,B36,binds (active)
18,B37,not found (inactive)
19,B38,not found (inactive)
